# Screening results: PubChem BioAssay, National Center for Advancing Translational Sciences (NCATS)
# Many of the other results were omitted from the sample, so hits are more common in it than they were.
# Methyltransferases: Primary Screen for Target Class Profiling of Small Molecule Inhibitors of Methyltransferases | 3.9% of 25,000 active | calls only at 40 µM | purified enzyme, MTase-Glo SAH luminescence; stronger effect = lower value; call rule not given here
#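 Each enzyme was reacted with SAM and its substrate, with compounds tested once at 40 uM; SAH formed was read by MTase-Glo luminescence.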
# * = called active by the depositor; i = inactive; + = active, no number. On the % scale 0 is the no-effect control and ±100 the full control effect.
SMILES,Methyltransferases
CCOc1cc2c(cn1)NCCN(Cc1ccncc1Cl)C2,i
COc1ccc(N2CCN(C(=O)c3cccc(Nc4nc5ccccc5n5nnnc45)c3)CC2)cc1,i
Cc1cc(N(C)C)ccc1-c1nc2ccc(-c3nc4ccc(N5CCN(C)CC5)cc4[nH]3)cc2[nH]1,+
CN1C(=O)c2cc(C(=O)N3CCCCC3)nn2CC1(C)C(=O)NC1CCCCCC1 (configuration not stated),i
CC(Oc1cc(-n2cnc3ccc(CN4CCN(C)CC4)cc32)sc1C(N)=O)c1ccccc1C(F)(F)F (configuration not stated),+
CCCCNc1nc2c(S(=O)(=O)c3ccc(C)c(C)c3)nnn2c2ccccc12,i
Cc1ccc(CNC(=O)C2(C)Cn3cnc(C(=O)N4CCN(c5ccccc5)CC4)c3C(=O)N2C2CC2)cc1 (configuration not stated),i
CCc1ccc(NC(=O)CSc2nnc3n(CCCOC(C)C)c(=O)c4ccccc4n23)cc1,i
Cc1ccc(Cn2c(=O)c3ccccc3n3c(CCC(=O)Nc4cccc(Cl)c4)nnc23)cc1,i
COc1ccc(NC(=O)Cn2nc3n(Cc4ccc(F)cc4)c(=O)c4ccccc4n3c2=O)cc1OC,i
Cc1c(NC(=O)c2ccc(C(C)(C)C)cc2)cccc1-c1cn(C)c(=O)c(Nc2ccc(C(=O)N3CCOCC3)cc2)n1,i
CCOc1ccccc1C(=O)NC1CCN(c2cc(C)cc(C)c2)C1=O (configuration not stated),i
COc1ccc(C(=O)Nc2ccc3c(c2)CN(CCc2ccccc2)C(=O)C(C)O3)cc1OC (configuration not stated),i
Cc1cc(C)cc(-c2cnc3cc(Cl)c(-c4cccc(O)c4)cc3c2OCCCN)c1,+
Cc1ccc(N2C(=O)CSc3c(c4ccccc4n3C)C2C(=O)NCCCOC(C)C)cc1Cl (configuration not stated),i
Cn1nc2n(Cc3ccccc3)c(=O)c3ccc(C(=O)NC4CCCC4)cc3n2c1=O,i
COC(=O)c1ncn2c1C(=O)N(Cc1cccc(OC)c1)C(C)(C(=O)NC1CCCCCC1)C2 (configuration not stated),i
Cc1cc2c(cc3n2CC(C)(C(=O)NC2CCCCC2)N(Cc2cccc(Cl)c2)C3=O)o1 (configuration not stated),i
CCOC(=O)CCN(C(=O)c1ccc2c(c1)nc(CNc1ccc(C(=N)N)cc1)n2C)c1ccccn1,+
COc1ccc(OC)c(N2C(=O)CSc3c(c4ccccc4n3C)C2C(=O)NCc2ccc(F)cc2)c1 (configuration not stated),i
CC(C)CCNC(=O)C1(C)Cn2c(cc3ccccc32)C(=O)N1Cc1ccc(OC(C)C)cc1 (configuration not stated),i
CCOc1cc2oc(=O)cc(-c3ccccc3)c2cc1Cl,i
COc1cc2nc(N3CCN(C(=O)COc4c(OC)cccc4C(C)C)CC3)nc(N)c2cc1OC,i
C/C(=C\CC/C(C)=C/CC[C@]1(C)CCc2cc(O)cc(C)c2O1)CC/C=C(\C)C(=O)O,+
CCc1cc2c(cc3n2CC(C)(C(=O)NC2CCCCC2)N(CCCN2CCCCC2)C3=O)s1 (configuration not stated),i
SMILES,Methyltransferases
Cc1ccc(CNC(=O)Cn2ccc3cc(S(=O)(=O)N4CCCCC4)ccc32)o1,i
CC(=O)N1CCC(C(=O)NCc2nn(Cc3ccccc3)c3ccccc23)CC1,i
CCCC1c2cccn2CCN1C(=O)Nc1cc(C)ccc1OC (configuration not stated),i
CCC(C)NC(=O)c1ccc2c(=O)n(CCC(C)C)c3nn(Cc4ccc(Cl)cc4)c(=O)n3c2c1 (configuration not stated),i
Cn1c(=O)n(C)c2cc(S(=O)(=O)NCc3ccc4c(c3)OCO4)ccc21,i
CC(=O)N[C@@H](CS)C(=O)O,i
COc1cc(C(O)C(CO)Oc2ccc(CCCO[C@@H]3O[C@@H](C)[C@H](O)[C@@H](O)[C@H]3O)cc2OC)ccc1O (some centres not stated),+
c1cc(CN2CCCCC2)cc(OCCCNc2nc3ccccc3s2)c1,+
CCCc1cc2c(N3CCN(C4=NCC(C)(C)S4)CC3)ncnc2s1,+
CCOC(=O)c1cc2n(n1)CC(C)(C(=O)NCc1ccccc1)N(Cc1ccccc1)C2=O (configuration not stated),i
COc1cc2c(cc1O)CC[C@@H]1[C@@H]2CC[C@]2(C)[C@@H](O)CC[C@@H]12,+
NCc1ccc(Nc2ncc(F)c(Nc3ccccc3)n2)cc1,i
